Test results from PubChem BioAssay (Tox21).
Several values for one entry are separate records, joined by “and”; a condition that tells them apart may be missing. Identical values can stand only once. Activity calls are given as the source filed them. Unless noted, the call rests on the fitted dose curve; in most records, active means well fitted curve in the direction sought with a large enough effect in the repeat runs; inconclusive means weak or mixed curves; inactive means no such curve, though single readings can be large; an effect the other way counts as inactive or inconclusive.

What was measured:
[1] = qHTS assay for small molecule agonists of the p53 signaling pathway (AID 651631; calls by dose curve; further: nearly all actives have a fitted effect of over 15% in size; further: potency means the concentration at half of the fitted maximal effect)
Outline: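 Quantitative high-throughput format: 4,000 p53RE-bla HCT-116 cells/well, 5 h pre-incubation, 16 h compound exposure at 37 °C, 2 h room-temperature substrate step, fluorescence intensity measured.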

[2] = qHTS assay for small molecules that induce genotoxicity in human embryonic kidney cells expressing luciferase-tagged ATAD5 (AID 651632); further: nearly all actives have a fitted effect of over 15% in size; further: potency means the concentration at half of the fitted maximal effect
Outline: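 Increased luciferase signal from ATAD5-tagged reporter cells indicates DNA-damage-driven ATAD5 induction. HEK293T cells are treated for 16 hr at 37C before detection with Amplite.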

[3] = qHTS assay for small molecule agonists of the p53 signaling pathway - cell viability (AID 651633; calls by dose curve; further: nearly all actives have a fitted effect of over 30% in size; further: potency means the concentration at half of the fitted maximal effect)
Outline: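 Viability counter-read: CellTiter-Glo luminescence (30 min, room temperature) in the same p53RE-bla plates. These plates had been exposed to compounds for 16 h at 37 C.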

[4] = qHTS assay for small molecules that induce genotoxicity in human embryonic kidney cells expressing luciferase-tagged ATAD5 - cell viability (AID 651634; calls by dose curve; further: nearly all actives have a fitted effect of over 25% in size; further: potency means the concentration at half of the fitted maximal effect)
Outline: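 Cytotoxicity counterscreen in HEK293T cells bearing an ATAD5-luciferase reporter: live-cell protease activity measured by CellTiter-Fluor fluorescence after 15.5 hr compound exposure.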

[5] = qHTS assay for small molecule disruptors of the mitochondrial membrane potential - cell viability (AID 720634; calls by dose curve; further: nearly all actives have a fitted effect of over 20% in size; further: potency means the concentration at half of the fitted maximal effect)
Outline: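 After overnight attachment at 37 C, HepG2 cells received compound or DMSO vehicle for 1 hr. Viability is then taken from ATP-driven luminescence following a 30 min room-temperature CellTiter-Glo step.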

[6] = qHTS assay to test for compound auto fluorescence at 590 nm (red) in HepG2 cells (AID 720674); further: potency means the concentration at half of the fitted maximal effect
Outline: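 1 hr compound incubation on HepG2 cells, 37 C, 5% CO2; plate read ex 540 nm / em 590 nm; intensities reported as Rose Bengal sodium equivalents.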

[7] = qHTS assay to test for compound auto fluorescence at 535 nm (green) in HepG2 cells (AID 720675)
[8] = qHTS assay to test for compound auto fluorescence at 460 nm (blue) in HEK293 cells (AID 720678)
Outline: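 Auto fluorescence in the blue band was quantified as triamterene equivalency. HEK293 cells were seeded at 2,000/well, dosed after a 4-5 hr attachment, and kept overnight at 37C before the 405/460 nm reading.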

[9] = qHTS assay to test for compound auto fluorescence at 590 nm (red) in HEK293 cells (AID 720679); further: potency means the concentration at half of the fitted maximal effect
Outline: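 Autofluorescence equivalency to Rose Bengal sodium, 540/590nm, in HEK293 cells exposed overnight to 23 nL compound per well.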

[10] = qHTS assay to test for compound auto fluorescence at 535 nm (green) in HEK293 cells (AID 720680)
[11] = qHTS assay to test for compound auto fluorescence at 460 nm (blue) in HEK293 cell free culture (AID 720681)
Outline: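 Blue fluorescence (Ex 405/Em 460 nm, triamterene-equivalent) was read immediately after pin transfer of compound or DMSO into medium (DMEM, 10% FBS) without cells.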

[12] = qHTS assay to test for compound auto fluorescence at 535 nm (green) in HEK293 cell free culture (AID 720682)
Outline: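 Measurement is a direct plate read of green fluorescence (485 nm in, 535 nm out) after compound addition to serum-supplemented DMEM lacking cells, with fluorescein used to express intensities.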

[13] = qHTS assay to test for compound auto fluorescence at 590 nm (red) in HEK293 cell free culture (AID 720683); further: potency means the concentration at half of the fitted maximal effect
Outline: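 Red-channel autofluorescence of compounds in culture medium (DMEM, 10% FBS), no cells, measured at 540/590 nm. Rose Bengal sodium is the reference fluorophore for equivalence.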

[14] = qHTS assay to test for compound auto fluorescence at 460 nm (blue) in HepG2 cell free culture (AID 720685)
Outline: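 Compound (23 nL) or DMSO pinned into cell-free MEM with 10% FBS; blue fluorescence read at 405/460 nm excitation/emission, expressed as auto-fluorescence equivalency to triamterene.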

[15] = qHTS assay to test for compound auto fluorescence at 535 nm (green) in HepG2 cell free culture (AID 720686)
[16] = qHTS assay to test for compound auto fluorescence at 460 nm (blue) in HepG2 cells (AID 720687)
Outline: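 Blue-channel autofluorescence (Ex/Em 405/460 nm, triamterene-equivalent) was measured after 1 hr compound exposure at 37 C, 5% CO2. Cells were HepG2, plated overnight at 37 C in MEM plus 10% FBS.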

[17] = qHTS assay to test for compound auto fluorescence at 590 nm (red) in HepG2 cell free culture (AID 720684); further: potency means the concentration at half of the fitted maximal effect
Outline: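 Plate contents were MEM with 10% FBS plus test compound or DMSO, no cells. Fluorescence was recorded with 540 nm excitation and 590 nm emission.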

[18] = biological target: Glucocorticoid receptor (Homo sapiens) (UniProt P04150); assay: qHTS assay to identify small molecule agonists of the glucocorticoid receptor (GR) signaling pathway (AID 720691; active means well fitted activation curve with a large enough effect in the signal ratio in the repeat runs, not every such curve was filed as active; inconclusive means weak or mixed curves, or effect the other way; inactive means no such curve, though single readings can be large or run the other way; the % refers to the signal ratio; further: potency means the concentration at half of the fitted maximal effect)
Sequence of Glucocorticoid receptor (Homo sapiens) (P04150 whole entry, looked up): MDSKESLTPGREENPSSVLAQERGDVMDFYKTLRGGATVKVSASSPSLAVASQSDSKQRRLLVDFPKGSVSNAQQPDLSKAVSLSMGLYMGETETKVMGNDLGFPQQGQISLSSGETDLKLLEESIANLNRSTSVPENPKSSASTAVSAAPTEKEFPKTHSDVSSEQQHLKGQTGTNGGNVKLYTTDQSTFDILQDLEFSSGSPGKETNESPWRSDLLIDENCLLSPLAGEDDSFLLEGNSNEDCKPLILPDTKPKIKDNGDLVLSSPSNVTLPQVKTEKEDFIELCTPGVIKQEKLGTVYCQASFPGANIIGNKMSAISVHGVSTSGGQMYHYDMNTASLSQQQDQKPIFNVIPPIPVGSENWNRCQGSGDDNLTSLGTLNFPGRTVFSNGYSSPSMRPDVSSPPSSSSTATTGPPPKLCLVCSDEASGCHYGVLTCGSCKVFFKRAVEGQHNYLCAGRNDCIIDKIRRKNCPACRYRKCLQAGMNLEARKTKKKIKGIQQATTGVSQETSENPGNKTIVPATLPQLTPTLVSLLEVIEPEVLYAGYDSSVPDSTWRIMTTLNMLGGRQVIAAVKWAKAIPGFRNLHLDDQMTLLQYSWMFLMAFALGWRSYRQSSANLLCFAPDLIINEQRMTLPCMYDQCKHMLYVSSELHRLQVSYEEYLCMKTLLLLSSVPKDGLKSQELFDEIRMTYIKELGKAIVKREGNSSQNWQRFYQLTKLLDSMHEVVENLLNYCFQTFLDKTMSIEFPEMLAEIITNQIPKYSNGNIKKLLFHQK
Outline: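 Agonist mode in a HeLa line carrying a GRE-controlled beta-lactamase reporter. Compounds act for 18 h at 37 C before a 2 h room-temperature FRET substrate step and fluorescence reading.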

[19] = biological target: Glucocorticoid receptor (Homo sapiens) (UniProt P04150); assay: qHTS assay to identify small molecule antagonists of the glucocorticoid receptor (GR) signaling pathway (AID 720692; active means well fitted inhibition curve with a large enough effect in the signal ratio in the repeat runs, not every such curve was filed as active; inconclusive means weak or mixed curves, or effect the other way; inactive means no such curve, though single readings can be large or run the other way; the % refers to the signal ratio; further: potency means the concentration at half of the fitted maximal effect)
Outline: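 Cells plated, rested 4 h at 37 C/5% CO2; compounds in DMSO pin-transferred; dexamethasone added to 5 nM final; 18 h at 37 C; B/G FRET substrate added, 2 h room temperature; fluorescence measured.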

[20] = qHTS assay for small molecule disruptors of the mitochondrial membrane potential (AID 720635); further: potency means the concentration at half of the fitted maximal effect
Outline: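 Mitochondrial membrane potential tracked with Mito-MPS dye, red aggregates (ex 540/em 590 nm) against green monomers (ex 490/em 535 nm). Compound treatment 1 hr at 37C, dye 30 min in HepG2.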

Measured: Potency
Tags describe the fitted curve by direction and shape or compound fluorescence and quenching.

c1cnccn1
not listed: [16] | [17] | [18] | [19] | [20]
inactive: all other assays above

Cc1ccc(C(=O)O)cc1
not listed: [11] | [17] | [18] | [19] | [20]
inactive: all other assays above

C[C@H]1NCc2cc(-c3ccc4c(=O)c(C(=O)O)cn(C5CC5)c4c3OC(F)F)ccc21
not listed: [20]
inactive: all other assays above

O=S(=O)(O)c1ccc(N=Nc2c(O)ccc3ccccc23)cc1
active: [4] 27.3 µM
not listed: [13] | [16] | [19] | [20]
inactive: all other assays above

C1CCC(SSC2CCCCC2)CC1
not listed: [7] | [14] | [15] | [20]
inactive: all other assays above

CCN(CCN)c1cccc(C)c1
not listed: [17] | [18] | [19] | [20]
inactive: all other assays above

NC(=S)NC(N)=S
not listed: [6] | [14] | [20]
inactive: all other assays above

CCN(CC)c1ccc2c(-c3ccc(S(=O)(=O)O)cc3S(=O)(=O)[O-])c3ccc(=[N+](CC)CC)cc-3oc2c1
active: [3] 9.99 µM | [4] 25.1 µM | [5] 70.7 µM | [6] 398 nM | [9] 501 nM [fluorescent] | [13] 794 nM [fluorescent] | [17] 355 nM [fluorescent]
not listed: [20]
inactive: all other assays above

CN1CCCCC1CCN1c2ccccc2Sc2ccc(S(C)=O)cc21 (stereo not given)
not listed: [8] | [11] | [13] | [20]
inactive: all other assays above

NC(=O)c1cccc([N+](=O)[O-])c1
not listed: [6] | [14] | [20]
inactive: all other assays above

O=[N+]([O-])c1cccc(C(F)(F)F)c1
not listed: [6] | [8] | [20]
inactive: all other assays above

CCCCCCC1CCCC(=O)O1 (stereo not given)
not listed: [7] | [11] | [16] | [17] | [20]
inactive: all other assays above

CC(CO)Oc1ccccc1 (stereo not given)
not listed: [11] | [20]
inactive: all other assays above

CC(C)CCCCCOC(=O)CCS
not listed: [10] | [20]
inactive: all other assays above

CC(C)CCOC(=O)/C=C/c1ccccc1
not listed: [6] | [10] | [20]
inactive: all other assays above

CCC(=O)OC(=O)CC
not listed: [15] | [20]
inactive: all other assays above

CCCCC(CC)COC(=O)CCCCC(=O)OCc1ccccc1 (stereo not given)
not listed: [15] | [17] | [20]
inactive: all other assays above

O=C(O)c1cccc(C(F)(F)F)c1
not listed: [8] | [17] | [20]
inactive: all other assays above

CCCCCCOC(=O)C(C)CC (stereo not given)
not listed: [11] | [20]
inactive: all other assays above

COc1cc(S(=O)(=O)O)c(C)cc1N=Nc1c(O)ccc2cc(S(=O)(=O)O)ccc12
active: [4] 27.3 µM
not listed: [6] | [8] | [10] | [20]
inactive: all other assays above

C=Cc1cccc(C)c1
not listed: [7] | [13] | [19] | [20]
inactive: all other assays above

[Cl][Pt-2]([Cl])([Cl])[Cl]
not listed: [8] | [19] | [20]
inactive: all other assays above

CCC(=O)C(=O)CC
not listed: [13] | [18] | [19] | [20]
inactive: all other assays above

CC(C)(C)C1CCC(=O)CC1
not listed: [8] | [16] | [19] | [20]
inactive: all other assays above

COc1ccc(NC(=O)CC(C)=O)cc1
not listed: [6] | [14] | [18] | [19] | [20]
inactive: all other assays above

O=C(O)c1cc(N=Nc2ccc([N+](=O)[O-])cc2)ccc1O
active: [2] 15.1 µM | [4] 53.5 µM | [19] 27 µM
not listed: [5] | [10] | [11] | [18] | [20]
inactive: all other assays above

COc1cc(C)ccc1O
not listed: [2] | [19]
inactive: all other assays above

Cc1c2ccccc2c(C)c2c1ccc1ccccc12
active: [1] 30.3 µM and 54.5 µM | [5] 12.1 µM | [20] 5.39 µM and 24.3 µM | [18] 3.85 µM and 54.9 µM [inconclusive]
not listed: [3] | [11] | [19]
inactive: all other assays above

O=c1[nH]c2ccccc2n1CCCN1CCN(C(c2ccccc2)c2ccccc2)CC1
not listed: [4] | [15] | [16] | [19] | [20]
inactive: all other assays above

OC12N=C(c3ccccc3)SC1Cc1cc(Cl)ccc12 (stereo not given)
active: [20] 17.2 µM
not listed: [5] | [17] | [18] | [19]
inactive: all other assays above

Sc1nc2ccccc2s1
not listed: [2] | [11] | [13] | [14] | [20]
inactive: all other assays above

O=c1c(O)c(-c2ccc(O)cc2O)oc2cc(O)cc(O)c12
active: [20] 22.9 µM
not listed: [2] | [6] | [10]
inactive: all other assays above
